Assay results from ChEMBL document CHEMBL3988442, “University of Dundee, Small-Polar-MMV Screening Library” (2021).
Hit rate of the full screen: of about 53,000 compounds, about 900 (1.7%) showed an effect of 50% or more. Many of the other results were omitted from the sample, so strong results are more common in it than they were.

Test system: Mycobacterium tuberculosis
Assay: Cornell - Phenotypic assay to identify agents that inhibit growth of Mycobacterium tuberculosis
Type: functional
Design: scale not given: direction of the effect not stated beside the values
Conditions: 10 mM as filed; unlikely as a test dose

SMILES	Percent Effect
Cc1cnc(C)c(N2CCC(C(=O)O)(n3ccc(C(C)(C)C)n3)CC2)n1	5.905%
O=C(O)C(F)(F)F.c1cc(-c2ccc3c(c2)CCC32CCN(c3nncs3)CC2)ccn1	20.52%
CCS(=O)(=O)N1CCc2ccc(NC(=O)Nc3ccccc3)cc21	24.03%
Cc1cc(N(C)Cc2ccsc2)n2nc(C)c(C)c2n1	80.58%
COCCN1CCN(S(=O)(=O)c2ccccc2)Cc2cccnc21.O=C(O)C(F)(F)F	12.13%
COc1ccc(C(=O)NC2CC2)c(OC)c1	29.69%
Cc1ccc(C#N)c(N2CC(C)(C)[C@@](C)(O)C2)n1	10.2%
COc1ccc(SCC2CNc3nc4ccccc4c(=O)n32)cc1 (centres undefined)	44.86%
CNc1nc(CS(=O)(=O)c2ccccc2)cs1	106.2%
CN(C)C(=O)CN1C(=O)CCC12CCN(Cc1ccc(F)cc1)CC2.O=C(O)C(F)(F)F	13.62%
Oc1ccc(Cl)cc1CNCc1cccc(C(F)(F)F)c1	70.21%
NC(=O)c1cn[nH]c1C1CCCN1C(=O)COc1ccccc1 (centres undefined)	6.51%
COCCNC1(c2ccc(Cl)cc2)CCOCC1	-43.32%
O=S(=O)(Nc1ccc(N2CCOCC2)cn1)c1cccc(F)c1	37.01%
CC(=O)N1CCC(c2noc(C3CCC(=O)N3)n2)CC1 (centres undefined)	5.586%
CN1C(=O)C2(CC(=O)Nc3[nH]ncc32)c2ccc(F)cc21 (centres undefined)	10.37%
O=C(c1ccncc1)N1CCC(Cc2cnc3[nH]ccc3c2)CC1	-105.2%
COc1ccc(NC(=O)N2CCC(c3noc(C)n3)CC2)cc1C	55.08%
CC(Nc1cccc(COCc2ccco2)c1)C(=O)NC(N)=O (centres undefined)	25.61%
COc1ccc(OCc2cc(C(=O)N3CCCCO3)n[nH]2)c(Cl)c1	106.4%
CCCNC(=O)CNC(=O)c1scnc1C	-19.92%
CN(CCCc1cnn(C)c1)Cc1cc2n(n1)CCCN(C)C2	2.304%

SMILES	Percent Effect
Cc1cc(-c2cnc(NC3CCCC3)nc2-c2ccoc2)on1	81.21%
Cn1cc(CN2CCOC3(CCCN(c4cccc(F)c4)C3)C2)cn1.O=C(O)C(F)(F)F.O=C(O)C(F)(F)F (centres undefined)	-3.324%
Cn1ccc(C(=O)N2CCCC(c3cc4cccnc4c(O)n3)C2)n1 (centres undefined)	-16.1%
CCN1CCn2c(C)cnc2C12CCN(C(=O)C(C)C)CC2.O=C(O)C(F)(F)F.O=C(O)C(F)(F)F	14.47%
NCCc1cccc(CN2CCN(c3cccc(Cl)c3)C(=O)C2)c1	12.48%
O=C1CN([C@@H]2CC[C@@H](NS(=O)(=O)c3ccccc3)[C@H]2O)CCN1	55.41%
NC(=O)C1=NC2=NS(=O)(=O)c3ccccc3N2N1Cc1ccc(Cl)cc1	106.1%
CCCn1nnnc1CN(c1ccc(C)cc1)C(C)C	13.52%
Cc1nn(C)c(N(C)C)c1CNC(C)COc1cccc(F)c1 (centres undefined)	24.93%
O=C(O)C1CCCN1c1nc(C2CC2)cc(C(F)(F)F)n1 (centres undefined)	4.747%
O=C(CN(Cc1cccs1)c1ccc(F)cc1)NC1CCOCC1	47.86%
COc1ccccc1N1CCN(CC(=O)NC(C)c2ccco2)CC1 (centres undefined)	25.38%
O=C(N[C@@H]1CCC[C@@H](N2CCCC2)[C@@H]1O)c1cnn2cccnc12	-2.756%
CC(C)C(Sc1nnnn1C1CC1)C(=O)NCc1ccccc1 (centres undefined)	-5.783%
CC1CCN(C(=O)NCCc2cc(F)ccc2F)C1 (centres undefined)	29.01%
CN(C)S(=O)(=O)N1CC(c2ccnc(Nc3ccccn3)n2)C1	25.46%
O=C(NC1CC1)N1C[C@H]2CN(Cc3cccc(F)c3)C(=O)[C@H]2C1	-1.024%
COCCN1CCC2(CCN(Cc3ccc(OC)cc3)CC2)C1=O.O=C(O)C(F)(F)F	-13.5%
Cc1ccc(CNCc2cccc3cn[nH]c23)c(OC2CCOC2)c1 (centres undefined)	31.88%
Cc1nc(C)n(CC2CCCCN2Cc2cn3ccccc3n2)n1 (centres undefined)	-36.82%
CC(C)Cc1noc(-c2ccc(NCc3noc(C(C)C)n3)nc2)n1	44.87%
O=C(NS(=O)(=O)c1cccnc1)C1CC(c2ccccc2)=NO1 (centres undefined)	35.93%

SMILES	Percent Effect
O=C(c1cc(C2CC2)[nH]n1)N1CCN(Cc2ccncc2)CC1	8.467%
NC(=O)c1ccc(OCC(=O)N2CCCC2c2ccc[nH]2)cc1 (centres undefined)	-7.16%
CN1CCN(c2nc(-c3cnn(C)c3)cs2)CC1	19.22%
O=C(CC1CCc2ccccc21)N1CCC(C(=O)O)(n2ccnc2)CC1 (centres undefined)	-2.815%
CCn1nc(NC(=O)Cn2ccc(C(C)=O)n2)c2ccccc21	6.087%
COc1cccc(CNC(=O)CN2CCCC(Cn3cncn3)C2)c1 (centres undefined)	-43.6%
Cc1n[nH]c(C)c1-c1nccnc1CC1CCN(C(C)C)CC1	-33.1%
Cc1cc(C)n(CC2CN(Cc3cccc(C#N)c3)CCO2)n1 (centres undefined)	14.78%
Cc1cn2c(n1)CCC(NC(=O)c1oc(Br)cc1C)C2 (centres undefined)	-43.16%
COC(=O)Cn1ccc(NS(=O)(=O)c2ccc3c(c2)CCC3)n1	-1.96%
CN(C)C(=O)c1cnc2n1CCN(Cc1ccsc1)C2.O=C(O)C(F)(F)F	1.254%
O=C(NCCn1ccnc1)N1CCN(Cc2cccs2)CC1	-4.677%
Cc1cc(C)nc(Nc2nccnc2C2CCCN(C(C)C)C2)n1 (centres undefined)	29.5%
CCc1cccc(OCCN(C)C(=O)c2ccccc2NCC(=O)O)c1	10.74%
CO[C@@H]1CC[C@@H](NS(=O)(=O)c2cn(C)nc2C)[C@H]1O	50.32%
CC(Cn1cc(Cl)cn1)C(=O)Nc1ccc(CN2CCCCCC2)cc1 (centres undefined)	-18.96%
Cc1cccc(-c2nc(CN3CC(n4nc(C)cc4C)C3)no2)c1	18.28%
Cc1occc1-c1nc(NC2CCCC2)ncc1-c1ccccn1	85.8%
CN(CCS(=O)(=O)c1cc(Cl)ccc1Cl)CC(=O)Nc1ccc(F)cc1	110.1%
CCC(=O)N1CCCC(c2nc(N(C)C)ncc2-c2ccc(F)cc2)C1 (centres undefined)	78.09%
